Test results as given in paper PMC5540273 (PLoS ONE, 2017).

System: GSK3B
Conditions: 1 µM; n = 1
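Also: KINOMEscan kinase panel screen.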

Row | SMILES | %Inh
1 | O=C1NC(=O)C(N2CCc3ccccc32)=C1c1ccccc1Cl [SB-373598] | 27%
2 | COc1ccc(C2=C(Nc3cccc(C(=O)O)c3)C(=O)NC2=O)cc1 [SB-390765] | 31%
3 | Cc1ccc(NC(=O)Nc2cccc(C(F)(F)F)c2)cc1 [GSK955403] | 0%

Same assay, conditions: concentration: 1 μM, replicates: in singlicate; n = 1

Row | SMILES | %Inh
4 | Cn1cncc1-c1ccc2ncnc(Nc3ccc(OCc4ccccc4)cc3)c2c1 [GW320571] | 4%
5 | Cc1cc(-c2ccc3c(c2)CC[C@@H](N[C@@H](C)c2ccccc2)C3)cnc1N.Cl [GW412617] | 6%
6 | Fc1cccc(COc2nnc(-c3ccc4c(c3)CCO4)o2)c1 | 9%
7 | O=C(Nc1n[nH]c2cc(-c3cccc(F)c3F)ccc12)C1CC1 [SB-733894] | 25%
8 | COc1cc(Nc2nccc(N3CCC(NC(=O)Nc4cc(C)ccc4C)C3)n2)cc(OC)c1OC (centres unmarked) [GSK1379762] | 11%
9 | CC(C)(C)c1ccc(C(=O)Nc2cn3cc(Cl)ccc3n2)cc1 | 0%
10 | COc1ccc2nc(-c3cccc(C)n3)nc(Nc3ccncc3)c2c1 [GSK204919] | 19%
11 | Cc1c(O)cccc1Nc1ccnc2ccc(C(F)(F)F)cc12.Cl [GW466413] | 0%
12 | Cc1ccc(-c2cc(-c3c[nH]nc3-c3ccccn3)ccn2)cc1 [GW684088] | 2%
13 | O=S(=O)(c1ccc(-c2ccnc3[nH]ccc23)cc1)N1CCCC1 [GSK846226] | 16%
14 | Cn1ccc2ncnc(Oc3cccc(C(=O)Nc4ccccc4)c3)c21 | 2%
